Laboratory results published in paper PMC4081100, “A DNA-binding-site landscape and regulatory network analysis for NAC transcription factors in Arabidopsis thaliana”.

Key:
Assay in all cases: universal protein binding microarray (PBM); transcription factors of Arabidopsis thaliana; high values mean tight binding
Conditions in all cases: protein: recombinant; tags: GST; chain copies: 2; dsDNA, one strand shown
GST-ANAC092(1-176) = target: T1, GST-ANAC092(1-176) (Arabidopsis thaliana, UniProt Q9FKA0 1-176)
T1 sequence: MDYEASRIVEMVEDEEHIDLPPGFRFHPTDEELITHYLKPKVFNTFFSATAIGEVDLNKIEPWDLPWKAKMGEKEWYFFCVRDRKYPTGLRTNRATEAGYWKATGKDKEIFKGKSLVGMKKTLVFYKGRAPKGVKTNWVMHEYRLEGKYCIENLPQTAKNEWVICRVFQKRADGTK
Method in brief: (§1)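 GST-tagged NAC-domain, full-length or DNA-binding-domain proteins were induced in cells, with zinc acetate added for zinc-finger proteins. They were purified on glutathione–Sepharose 4B and quantified by A280 or anti-GST western blot. Each was applied at 200 to 500 nM final, in duplicate, to custom all-10-mer Agilent 4 × 180K arrays made double-stranded by primer extension, with gapped and ungapped 8-mers scored. Binding is the normalised enrichment score (E-score).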

GST-ANAC019 NAC domain = target: T2, GST-ANAC019 NAC domain (Arabidopsis thaliana, UniProt Q9C932 14-162)
T2 sequence: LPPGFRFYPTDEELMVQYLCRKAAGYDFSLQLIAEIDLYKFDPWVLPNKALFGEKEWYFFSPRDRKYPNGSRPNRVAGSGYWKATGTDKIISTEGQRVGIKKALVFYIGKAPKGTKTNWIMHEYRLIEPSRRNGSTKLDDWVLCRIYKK
Method in brief: as §1

GST-ANAC055(1-171) = target: T3, GST-ANAC055(1-171) (Arabidopsis thaliana, UniProt Q9LDY8 1-171)
T3 sequence: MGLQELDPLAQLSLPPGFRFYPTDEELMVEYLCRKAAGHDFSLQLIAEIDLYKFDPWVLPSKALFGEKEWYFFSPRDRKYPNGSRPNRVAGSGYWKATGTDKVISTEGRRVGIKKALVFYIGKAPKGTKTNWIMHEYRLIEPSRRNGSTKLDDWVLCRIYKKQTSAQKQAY
Method in brief: as §1

GST-ATAF1 NAC domain = target: T4, GST-ATAF1 NAC domain (Arabidopsis thaliana, UniProt Q39013 7-158)
T4 sequence: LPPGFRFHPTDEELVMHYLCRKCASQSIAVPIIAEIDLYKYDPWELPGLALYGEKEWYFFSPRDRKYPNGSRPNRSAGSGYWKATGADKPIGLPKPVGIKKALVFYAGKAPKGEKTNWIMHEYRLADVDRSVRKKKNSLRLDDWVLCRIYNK
Method in brief: as §1

[1] = target: T5, GST-ANAC092(1-285) full length (Arabidopsis thaliana, UniProt Q9FKA0 1-285)
T5 sequence: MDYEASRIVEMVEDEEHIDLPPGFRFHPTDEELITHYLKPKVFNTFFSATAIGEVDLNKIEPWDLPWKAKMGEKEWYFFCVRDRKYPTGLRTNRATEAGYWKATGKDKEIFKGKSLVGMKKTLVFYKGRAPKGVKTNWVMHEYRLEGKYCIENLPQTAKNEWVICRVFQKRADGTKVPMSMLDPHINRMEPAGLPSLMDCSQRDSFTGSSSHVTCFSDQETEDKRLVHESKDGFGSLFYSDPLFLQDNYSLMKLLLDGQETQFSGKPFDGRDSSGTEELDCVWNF
Method in brief: as §1

GST-NAP(1-166) = target: T6, GST-NAP(1-166) (Arabidopsis thaliana, UniProt O49255 1-166)
T6 sequence: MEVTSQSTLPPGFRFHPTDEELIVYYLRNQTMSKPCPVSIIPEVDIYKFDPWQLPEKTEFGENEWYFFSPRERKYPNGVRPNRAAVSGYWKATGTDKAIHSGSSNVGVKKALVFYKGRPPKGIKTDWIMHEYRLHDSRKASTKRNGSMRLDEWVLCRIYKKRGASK
Method in brief: as §1

GST-NST2(1-184) = target: T7, GST-NST2(1-184) (Arabidopsis thaliana, UniProt Q9M274 1-184)
T7 sequence: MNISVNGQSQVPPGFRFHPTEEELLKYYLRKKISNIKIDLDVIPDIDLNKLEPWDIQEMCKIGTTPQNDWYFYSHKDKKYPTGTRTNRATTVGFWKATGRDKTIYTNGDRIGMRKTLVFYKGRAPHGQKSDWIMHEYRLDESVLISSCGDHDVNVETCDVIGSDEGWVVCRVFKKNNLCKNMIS
Method in brief: as §1

GST-NTL8 NAC domain = target: T8, GST-NTL8 NAC domain (Arabidopsis thaliana, UniProt Q9XIN7 14-156)
T8 sequence: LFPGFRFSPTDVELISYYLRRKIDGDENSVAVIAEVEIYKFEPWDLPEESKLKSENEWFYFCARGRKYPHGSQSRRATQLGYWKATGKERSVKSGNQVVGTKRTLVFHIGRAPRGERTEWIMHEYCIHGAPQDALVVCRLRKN
Method in brief: as §1

GST-SND1(1-203) = target: T9, GST-SND1(1-203) (Arabidopsis thaliana, UniProt Q9LPI7 1-203)
T9 sequence: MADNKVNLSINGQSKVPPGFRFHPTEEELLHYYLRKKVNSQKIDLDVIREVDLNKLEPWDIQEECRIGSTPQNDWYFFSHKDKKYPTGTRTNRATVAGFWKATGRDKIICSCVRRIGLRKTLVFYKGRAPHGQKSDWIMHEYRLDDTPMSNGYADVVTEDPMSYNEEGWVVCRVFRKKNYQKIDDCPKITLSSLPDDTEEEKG
Method in brief: as §1

GST-VND3 NAC domain = target: T10, GST-VND3 NAC domain (Arabidopsis thaliana, UniProt Q9FH59 12-162)
T10 sequence: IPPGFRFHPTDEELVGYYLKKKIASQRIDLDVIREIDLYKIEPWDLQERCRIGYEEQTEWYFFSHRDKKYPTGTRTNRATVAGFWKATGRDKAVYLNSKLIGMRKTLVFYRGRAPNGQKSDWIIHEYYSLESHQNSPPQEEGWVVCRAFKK
Method in brief: as §1

GST-VND7 NAC domain = target: T11, GST-VND7 NAC domain (Arabidopsis thaliana, UniProt Q9C8W9 9-158)
T11 sequence: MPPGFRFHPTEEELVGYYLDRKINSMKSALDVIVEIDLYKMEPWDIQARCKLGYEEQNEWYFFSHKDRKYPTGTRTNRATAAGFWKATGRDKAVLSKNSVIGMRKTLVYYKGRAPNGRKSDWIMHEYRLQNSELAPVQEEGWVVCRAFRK
Method in brief: as §1

Sequence	binding signal (GST-ANAC092(1-176))	binding signal (GST-ANAC019 NAC domain)	binding signal (GST-ANAC055(1-171))	binding signal (GST-ATAF1 NAC domain)	binding signal [1]	binding signal (GST-NAP(1-166))	binding signal (GST-NST2(1-184))	binding signal (GST-NTL8 NAC domain)	binding signal (GST-SND1(1-203))	binding signal (GST-VND3 NAC domain)	binding signal (GST-VND7 NAC domain)
GACACGCA	0.43 E-score	0.358 E-score	0.275 E-score	0.304 E-score	0.455 E-score	0.283 E-score	0.0949 E-score	0.0711 E-score	0.242 E-score	0.208 E-score	0.318 E-score
ATACGGAA	0.33 E-score	0.436 E-score	0.394 E-score	0.332 E-score	0.399 E-score	0.372 E-score	0.223 E-score	0.0989 E-score	0.219 E-score	0.371 E-score	0.38 E-score
TCACGTAA	0.443 E-score	0.47 E-score	0.424 E-score	0.324 E-score	0.445 E-score	0.405 E-score	0.269 E-score	0.209 E-score	0.326 E-score	0.441 E-score	0.44 E-score
GCACGTAA	0.461 E-score	0.478 E-score	0.433 E-score	0.381 E-score	0.467 E-score	0.427 E-score	0.218 E-score	0.189 E-score	0.225 E-score	0.454 E-score	0.454 E-score
ATACGGCA	0.419 E-score	0.361 E-score	0.353 E-score	0.365 E-score	0.433 E-score	0.411 E-score	0.0642 E-score	–	0.228 E-score	0.414 E-score	0.44 E-score
CACGACAC	0.321 E-score	0.41 E-score	0.372 E-score	0.338 E-score	0.355 E-score	0.343 E-score	0.134 E-score	0.0614 E-score	0.0543 E-score	0.299 E-score	0.348 E-score
GCACGGAA	0.388 E-score	0.472 E-score	0.457 E-score	0.357 E-score	0.413 E-score	0.437 E-score	0.2 E-score	0.193 E-score	0.156 E-score	0.402 E-score	0.453 E-score
ACGGAACT	0.292 E-score	0.468 E-score	0.438 E-score	0.392 E-score	0.277 E-score	0.452 E-score	0.159 E-score	0.109 E-score	0.178 E-score	0.417 E-score	0.445 E-score
ACGCAAAC	0.459 E-score	0.391 E-score	0.265 E-score	0.258 E-score	0.471 E-score	0.368 E-score	0.357 E-score	0.0692 E-score	0.431 E-score	0.378 E-score	0.314 E-score
CGTACGCA	0.392 E-score	0.359 E-score	0.328 E-score	0.291 E-score	0.433 E-score	0.365 E-score	0.24 E-score	0.0905 E-score	0.32 E-score	0.378 E-score	0.341 E-score
GACGTGTA	0.409 E-score	0.354 E-score	0.341 E-score	0.291 E-score	0.437 E-score	0.327 E-score	0.193 E-score	–	0.229 E-score	0.354 E-score	0.338 E-score
AACACGCA	0.469 E-score	0.415 E-score	0.345 E-score	0.315 E-score	0.477 E-score	0.386 E-score	0.263 E-score	–	0.335 E-score	0.346 E-score	0.34 E-score
AGCACGCA	0.435 E-score	0.333 E-score	0.281 E-score	0.31 E-score	0.453 E-score	0.282 E-score	0.222 E-score	0.0609 E-score	0.343 E-score	0.301 E-score	0.216 E-score
GTAACGTA	0.451 E-score	0.367 E-score	0.189 E-score	0.322 E-score	0.467 E-score	0.315 E-score	0.321 E-score	0.13 E-score	0.489 E-score	0.338 E-score	0.402 E-score
ATTGCGTA	0.482 E-score	0.375 E-score	0.333 E-score	0.32 E-score	0.485 E-score	0.423 E-score	0.409 E-score	0.0931 E-score	0.491 E-score	0.444 E-score	0.453 E-score
